Experimental findings from PubChem BioAssay AID624404 (Broad Institute, 2012) are described below.

Structures are written as SMILES. The campaign covered roughly 1,800 compounds. About 710 (39%) were called active. Inconclusive results (about 28%) are left out. Not all results are given here. Measured potencies and affinities stand elsewhere. Values without a mark were called inactive.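 The calls were made as follows: active = luciferase signal rise whose fitted curve crosses a set activity limit at or below the top valid tested dose; inconclusive = flat fit with 30 to 70% rise, or poor fit; inactive = signal falling, flat within 30%, or crossing above top dose.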

The assay can be described thus: luciferase activators in glycosylation-insensitive reporter cells, dose response, counter-screen for N-linked glycosylation inhibitor project, D54 LucT cells, luminescence, cherry pick (AID 624404).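 Also: 0% = median neutral control signal and 100% = twice that signal.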 The note with it: D54 LucT luciferase reporter counterscreen, 24 h; series mostly up to 19.5 µM; activity increase (luciferase signal): at the top concentration. A general note: A counterscreen serves to expose hits that act by an unwanted route or on another target.
For `Oc1cc(NCc2ccc(Cl)cc2)cc2cccnc12`, the “activity increase (luciferase signal)” value is -33.2%.

On to `COc1cc(CNc2ccc(O)cc2)cc(Br)c1OCc1ccccc1`, for which the “activity increase (luciferase signal)” value was 23.2%.

On to `CC(=O)n1cc(/C=N/NC(=O)c2sc(C)nc2C)c2ccccc21`, for which the “activity increase (luciferase signal)” value is 65.5%.

On to `CCOc1ccc(-n2c(C)cc(C(=O)CCl)c2C)cc1`, for which the “activity increase (luciferase signal)” value was -6.33%.

Consider `COc1ccc(Nc2c3ccccc3nc3ccccc23)cc1`, for which the “activity increase (luciferase signal)” value was -37.8%.

For `COCCOC(=O)c1[nH]c2c(c1C)C(=O)CC(c1ccco1)C2` (stereo not drawn), the “activity increase (luciferase signal)” value was 34.5%.

`CN(C)CCCNc1cc(-c2ccccc2)nc2cc(-c3cccc(F)c3)nn12`: the “activity increase (luciferase signal)” value was 28.9%.

`CCCCCC[n+]1ccccc1/C=C/c1ccc(N(C)C)cc1`: the “activity increase (luciferase signal)” value was -64.3%.

As to `CCN(CC)S(=O)(=O)c1ccc(-c2nnc(SCC(=O)N3CCc4ccccc43)o2)cc1`, the “activity increase (luciferase signal)” value was 39%.

With `Cc1ccc(Oc2ccc(S(=O)(=O)N3CCOCC3)cc2C(N)=O)c(-n2nc3ccccc3n2)c1`, the “activity increase (luciferase signal)” value is -17.3%.

As to `O=C(c1ccc(Cl)cc1)C(CN1CCCCC1)c1ccccc1` (stereo not drawn), the “activity increase (luciferase signal)” value is -90.7%.

`Nc1ccc2nc(-c3ccccc3)c(-c3ccccc3)nc2c1`: the “activity increase (luciferase signal)” value was 4.94%.

In the case of `O=S(=O)(Nc1cccc2cccnc12)c1ccc(S(=O)(=O)N2CCCC2)cc1`, the “activity increase (luciferase signal)” value is -5.43%.

As for `COc1ccc2nc3c(cc2c1)c(NC(=O)CC(C)C)nn3CC(C)C`, the “activity increase (luciferase signal)” value is -23.4%.

Consider `O=C(Nc1c2ccccc2nc2ccccc12)C(Cl)(Cl)Cl`, for which the “activity increase (luciferase signal)” value was 41.3%.

In the case of `CN1CC(=O)N2C(c3ccc(Cl)cc3)c3[nH]c4ccccc4c3C[C@H]2C1=O` (stereo partly drawn), the “activity increase (luciferase signal)” value is 11.1%.

Take `COc1ccc(Cn2c(=O)c3[nH]cnc3n(-c3ccccc3C)c2=O)cc1`: the “activity increase (luciferase signal)” value is 14.1%.

For `CCN(CC)CCCNC(=O)CSc1c2c(nc3cc(Cl)ccc13)CCCC2`, the “activity increase (luciferase signal)” value is -21.6%.

As to `Cc1cc(-n2c(SCC(=O)NCCC3=CCCCC3)nc3n[nH]c(C)c3c2=N)ccc1Cl`, the “activity increase (luciferase signal)” value was 12.7%.

For `CCOC(=O)c1[nH]c2ccc(F)cc2c1NC(=O)C(C)N1CCc2cc(OC)c(OC)cc2C1` (stereo not drawn), the “activity increase (luciferase signal)” value was 17.3%.

For the compound `CCN(CC)c1ccc(NC(=O)CC2Oc3ccccc3NC2=O)c(C)c1` (stereo not drawn), the “activity increase (luciferase signal)” value is 13.1%.

Take `COc1ccc(C2C3=C(COC3=O)Oc3cc4c(cc32)OCO4)cc1OC` (stereo not drawn): the “activity increase (luciferase signal)” value is 39.7%.

Turning to `Cc1ccc(C)c(NC(=O)Cn2nnc(C(=O)NCc3ccco3)c2N)c1`, the “activity increase (luciferase signal)” value is 50%.

As for `COc1cc(NC(=O)NCc2ccco2)ccc1-c1ccc(NC(=O)NCc2ccco2)cc1OC`, the “activity increase (luciferase signal)” value is -17.9%.

With `C=CCOc1ccccc1C(=O)/C=C1/C(=O)Nc2ccccc21`, the “activity increase (luciferase signal)” value is 39.7%.

Take `c1cnc2nc3c4ccccc4c4ccccc4c3nc2c1`: the “activity increase (luciferase signal)” value was 14%.

Regarding `COc1ccc(-c2nnc(SCC(=O)Nc3ncc(C)s3)n2-c2ccccc2)cc1OC`, the “activity increase (luciferase signal)” value is -24.2%.

Take `Cc1ccc(C(C)C)c(OCc2nnc(SCC(=O)Nc3ncc(C)s3)n2C)c1`: the “activity increase (luciferase signal)” value was -52.9%.

For `Cc1cc(C)c(NC(=O)CSc2nc(COc3ccccc3)nc3ccccc23)c(C)c1`, the “activity increase (luciferase signal)” value was 27.5%.

`CCn1c(SCC(=O)Nc2ccc(C(C)=O)cc2)nc2c([nH]c3ccccc32)c1=O`: the “activity increase (luciferase signal)” value is -9.93%.

Consider `COc1ccc2c(c1)c1ccc3c(c1n2C)C(=O)C=CC3=O`, for which the “activity increase (luciferase signal)” value was 7.43%.

For `CC1(C(=O)NCc2ccc(F)c(F)c2)Cc2c(-c3ccc4c(c3)OCO4)ccnc2O1` (stereo not drawn), the “activity increase (luciferase signal)” value is 17.7%.

Turning to `O=C(N/N=C/c1cccc(Br)c1)c1ccc(N2CCCC2=O)cc1`, the “activity increase (luciferase signal)” value was 60.1%.

For `CC(=O)/C=C/c1ccccc1Oc1c(F)c(F)nc(F)c1F`, the “activity increase (luciferase signal)” value was -19.5%.

`CC(=O)N1c2ccccc2C(=O)C1N(C)c1ccc(C)cc1` (stereo not drawn): the “activity increase (luciferase signal)” value was 11.4%.

With `COc1ccc(CCn2c(=N)c(C(=O)NCCN3CCOCC3)cc3c(=O)n4cccc(C)c4nc32)cc1OC`, the “activity increase (luciferase signal)” value was 8.4%.

`COc1ccc(CCn2c(=N)c(C(=O)NCC3CCCO3)cc3c(=O)n4cccc(C)c4nc32)cc1` (stereo not drawn): the “activity increase (luciferase signal)” value was -27.9%.

Consider `COc1ccc(NC(=O)COC(=O)/C=C/C(=O)OCC(=O)Nc2ccc(OC)c(Cl)c2)cc1Cl`, for which the “activity increase (luciferase signal)” value is 0.926%.

In the case of `CCOc1ccc(Nc2c3ccccc3nc3ccccc23)cc1`, the “activity increase (luciferase signal)” value is -45.8%.

For the compound `CCOc1ccc(Nc2nnc(SCc3nc4ccccc4c(=O)[nH]3)s2)cc1`, the “activity increase (luciferase signal)” value was 4.11%.

With `Cn1cnc([N+](=O)[O-])c1S(=O)(=O)Oc1ccccc1`, the “activity increase (luciferase signal)” value is 16.6%.

As to `CCN1/C(=C/c2sc(-c3ccccc3C)c[n+]2C)Sc2ccccc21`, the “activity increase (luciferase signal)” value is -54.8%.

Regarding `O=C(CC1Sc2ccccc2NC1=O)NNc1cccc(Cl)c1Cl` (stereo not drawn), the “activity increase (luciferase signal)” value was 43.9%.

For `O=C(Cc1ccc(Cl)cc1)Nc1ccccc1N1CCN(C(=O)c2ccccc2)CC1`, the “activity increase (luciferase signal)” value was 309%.

`CCOC(=O)c1c(NC(=O)CCl)sc(C(=O)N(CC)CC)c1C`: the “activity increase (luciferase signal)” value is -4.47%.

As for `CCOC(=O)c1c(NC(C)=O)sc2c1CCC(C=O)=C2Sc1ccccc1`, the “activity increase (luciferase signal)” value was -5.28%.

Consider `CNC(=O)COC(=O)c1ccccc1C(=O)c1ccc(Cl)c([N+](=O)[O-])c1`, for which the “activity increase (luciferase signal)” value was -9.98%.

As to `COc1ccc([N+](=O)[O-])cc1NC(=O)CCN1CCN(CCO)CC1`, the “activity increase (luciferase signal)” value is 29.9%.

On to `CCOC(=O)c1ccc(-n2cccc2/C=C2\NC(=O)NC2=O)cc1`, for which the “activity increase (luciferase signal)” value was -16.1%.

Turning to `CCc1ccc(Oc2coc3cc(OCC(=O)Nc4cc(C)ccc4C)ccc3c2=O)cc1`, the “activity increase (luciferase signal)” value was 1.63%.

As to `COc1cc(C2=NOC(C(=O)NCc3ccc(F)cc3)C2)cc(OC)c1OC` (stereo not drawn), the “activity increase (luciferase signal)” value is 3.85%.

Take `CN(C)S(=O)(=O)c1ccc(N2CCCC2)c(C(=O)Nc2nccs2)c1`: the “activity increase (luciferase signal)” value was 32.4%.

Regarding `COc1cc(Nc2c3c(nc4ccccc24)CCC3)cc(OC)c1OC`, the “activity increase (luciferase signal)” value was 41.2%.
